Bioassay records: PubChem, NMMLSC
RGS8-Gao reg = RGS8-Galphao binding modulators, primary screen, biochemical, multiplexed bead flow cytometry. Guanine nucleotide-binding protein G(o) subunit alpha (Homo sapiens), P09471. actives lie on both sides. response (percent of control binding), % at 10 µM. actives 0.34% (n = 220,000). AID 1423, 2008; in the data active = response below about 60% or above about 140%; inactive = in between;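 also: Galphao activated as the GDP aluminium fluoride complex binding bead-coupled RGS8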
Target sequence (P09471 whole entry, looked up): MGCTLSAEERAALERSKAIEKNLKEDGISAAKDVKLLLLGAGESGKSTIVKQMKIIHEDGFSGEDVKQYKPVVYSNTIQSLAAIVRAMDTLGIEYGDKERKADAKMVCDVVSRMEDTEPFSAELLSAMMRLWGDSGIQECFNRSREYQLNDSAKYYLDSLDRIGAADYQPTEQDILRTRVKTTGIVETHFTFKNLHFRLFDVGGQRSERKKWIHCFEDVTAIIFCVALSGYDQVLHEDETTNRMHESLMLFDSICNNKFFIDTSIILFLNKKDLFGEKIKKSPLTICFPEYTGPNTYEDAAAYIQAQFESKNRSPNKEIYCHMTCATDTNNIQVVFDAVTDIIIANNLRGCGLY
Avidin bead fluor = green autofluorescence of compounds with avidin beads – biophysical, 488/530 nm, flow cytometry, artefact control, profiling panel; actives 0.38% (n = 220,000); AID 1775, 2009; fluorescence (KMESF) at 10 µM; compound fluorescence 488/530 nm; active compounds read high; in the data active = fluorescence above about 47
RGS4-Gao reg = modulators of RGS4 binding to Galphao, primary screen, biochemical, multiplexed bead flow cytometry; binding response (% of control), % at 10 µM; Guanine nucleotide-binding protein G(o) subunit alpha (Homo sapiens), P09471; actives 0.33% (n = 220,000); actives lie on both sides; in the data active = binding response below about 49% or above about 150%; inactive = in between;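 also: fluorescent Galphao activated with aluminum fluoride binding bead-coupled RGS4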
RGS7-Gao = RGS7-Galphao binding modulators, primary screen, biochemical, multiplexed bead flow cytometry | Guanine nucleotide-binding protein G(o) subunit alpha (Homo sapiens), P09471 | actives lie on both sides | binding response (% of control), % at 10 µM | actives 0.35% (n = 220,000) | AID 1439, 2008; in the data active = binding response below about 49% or above about 150%; inconclusive = no clear call, values can overlap the other calls; inactive = in between;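 also: fluorescent Galphao held in activated GDP-AlF4 state binding bead-coupled RGS7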
RGS16-Gao HTS = modulators of RGS16 binding to Galphao, primary screen, biochemical, human proteins, multiplexed bead flow cytometry; AID 1441, 2008; Regulator of G-protein signaling 16 (Homo sapiens) + Guanine nucleotide-binding protein …; bead-based flow cytometry RGS16-Galphao binding, fluorescence; actives lie on both sides; actives 0.38% (n = 220,000); binding response (% of control), % at 10 µM;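 also: Galphao activated by GDP with aluminum fluoride before binding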
GSH fluor = compound fluorescence on glutathione beads, profiling panel, artefact control, biophysical, 488/530 nm, flow cytometry. GSH beads flow cytometry, compound fluorescence 488/530 nm; active compounds read high. fluorescence (KMESF) at 10 µM. actives 0.25% (n = 190,000); in the data active = fluorescence above about 89;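 also: glutathione beads carrying GST-tagged Bcl family fusion proteins plus one bare bead set; values are compound well signal with DMSO vehicle wells as background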
RGS4-Gao HTS = modulators of RGS–Galpha-o binding, primary screen, biochemical, multiplexed beads, flow cytometry, RGS4/7/8/16/19 | multiplexed bead flow cytometry | actives 99% (n = 1,600) | RGS4–Galpha-o binding response, % at 10 µM | shares compounds with RGS16-Gao HTS;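 also: fluorescently labeled Galpha-o bound to GDP with aluminium fluoride binding biotinylated RGS beads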
Avidin counter = disruption of biotin probe capture by avidin, counter-screen for RGS protein interaction modulators, biochemical, flow cytometry, bead-based; shares compounds with RGS16-Gao HTS; streptavidin beads, fluorescein-biotin binding; inhibition, % at 10 µM; 1,700 tested, under 10 active;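 active = inhibition above 50%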;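 also: median green fluorescence of gated singlet beads compared with DMSO control wells; 0% = DMSO wells and 100% = complete loss of bead fluorescence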
RGS8-Gao single = RGS8-Galphao binding modulators, confirmation, biochemical, multiplexed bead flow cytometry, single concentration. AID 1836, 2009. actives 3% (n = 1,700). bead-based flow cytometry RGS8-Galphao binding, fluorescence; actives lie on both sides. binding response (% of control), % at 10 µM. shares compounds with RGS16-Gao HTS; in the data active = binding response below about 72% or above about 130%; inactive = in between;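 also: Galphao activated as GDP AlF4 complex before binding bead RGS8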
RGS7-Gao single = RGS7-Galphao binding modulators, confirmation, biochemical, multiplexed bead flow cytometry, single concentration; shares compounds with RGS16-Gao HTS; bead-based flow cytometry RGS7-Galphao binding; actives lie on both sides; response (percent of control binding), % at 10 µM; actives 7.8% (n = 1,700); AID 1837, 2009; in the data active = response below about 75% or above about 130%; inactive = in between;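 also: fluorescent Galphao activated with GDP and aluminum fluoride binding bead-coupled RGS7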
RGS16-Gao conf = modulators of RGS16-Galphao protein binding, confirmation, biochemical, single concentration, multiplexed bead flow cytometry | AID 1838, 2009 | bead-based flow cytometry; actives lie on both sides | response (% of control binding), % at 10 µM | actives 4% (n = 1,700) | shares compounds with RGS16-Gao HTS; in the data active = response below about 74% or above about 130%; inactive = in between;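 also: Galphao activated as the GDP aluminium fluoride complex binding bead-coupled RGS16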
RGS4-Gao single = modulators of RGS4-Galphao protein binding, confirmation, biochemical, single concentration, multiplexed bead flow cytometry; shares compounds with RGS16-Gao HTS; actives lie on both sides; binding response (% of control), % at 10 µM; actives 4% (n = 1,700); in the data active = binding response below about 74% or above about 130%; inactive = in between
RGS19-Gao single = regulators of RGS19-Galphao binding, confirmation, biochemical, single point, multiplexed bead flow cytometry; shares compounds with RGS16-Gao HTS; actives 5% (n = 1,700); bead-based flow cytometry RGS19-Galphao binding; actives lie on both sides; response (percent of control binding), % at 10 µM; in the data active = response below about 50% or above about 160%; inactive = in between;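 also: 100% = no compound control and 0% = blank background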
* = called active by the depositor; [ ] = remark or other dose. An excerpt weighted towards active compounds, which were near 1.2% of everything screened. Unless noted, no rule for the calls is given here.

Cc1ccc(C(C)NC(=O)C2CCCO2)cc1C (stereo not drawn) was read as GSH fluor 19, Avidin counter 0, RGS8-Gao single 98, RGS7-Gao single 103, RGS16-Gao conf 100, RGS4-Gao single 100 and RGS19-Gao single 87.
Cc1ccc(NC(=O)CN2C(=O)S/C(=C\C(=O)Nc3ccc(Cl)cc3)C2=O)cc1 was read as RGS8-Gao reg 79, Avidin bead fluor 7, RGS4-Gao reg 79, RGS7-Gao 75, RGS16-Gao HTS 8.0*, GSH fluor 5, RGS4-Gao HTS 79*, Avidin counter 2, RGS8-Gao single 104, RGS7-Gao single 95, RGS16-Gao conf 105, RGS4-Gao single 99 and RGS19-Gao single 91.
O=C(CCC(=O)Nc1ccc(Cl)cc1Cl)NNC(=O)[C@@H]1CCCC[C@@H]1C(=O)O was read as RGS8-Gao reg 128, Avidin bead fluor 5, RGS4-Gao reg 108, RGS7-Gao 107, RGS16-Gao HTS 185*[activator], GSH fluor 11, RGS4-Gao HTS 108*, Avidin counter 1, RGS8-Gao single 101, RGS7-Gao single 105, RGS16-Gao conf 103, RGS4-Gao single 103 and RGS19-Gao single 101.
Screening CC(C)CCNC(=O)NC(=O)COC(=O)c1cc(S(=O)(=O)N2CCOCC2)ccc1N1CCCCC1 returned RGS8-Gao reg 12*, Avidin bead fluor 0, RGS4-Gao reg 25*, RGS7-Gao 13*, RGS16-Gao HTS 16*, GSH fluor 30, Avidin counter 0, RGS8-Gao single 96, RGS7-Gao single 81, RGS16-Gao conf 96, RGS4-Gao single 90 and RGS19-Gao single 71.
Screening O=C(Cc1ccc(Br)cc1)N(Cc1ccccc1)c1ccccn1 returned RGS8-Gao reg 103, Avidin bead fluor 59*, RGS4-Gao reg 112, RGS7-Gao 151*[activator], RGS16-Gao HTS 107, GSH fluor 27, RGS4-Gao HTS 112*, Avidin counter 2, RGS8-Gao single 98, RGS7-Gao single 94, RGS16-Gao conf 99, RGS4-Gao single 98 and RGS19-Gao single 145.
